The text below walks through data of PubChem BioAssay AID1851 (National Center for Advancing Translational Sciences (NCATS), 2009).

The whole screen tested about 16,000 compounds, of which about 5,800 (36%) were called active. Inconclusive results (about 23%) are left out. Calls follow the shape of the dose curve; as a rule, active = well fitted curve in the direction sought with a large enough effect; inconclusive = small, poorly fitted or top-dose-only effect, or effect the other way; inactive = no such curve, though single readings can be large or run the other way. The list shows a part of the results.
% is scaled to controls: 0 for no effect and ±100 for the full control effect.

Chain of Cytochrome P450 2C19 (Homo sapiens) (P33261 whole entry, looked up): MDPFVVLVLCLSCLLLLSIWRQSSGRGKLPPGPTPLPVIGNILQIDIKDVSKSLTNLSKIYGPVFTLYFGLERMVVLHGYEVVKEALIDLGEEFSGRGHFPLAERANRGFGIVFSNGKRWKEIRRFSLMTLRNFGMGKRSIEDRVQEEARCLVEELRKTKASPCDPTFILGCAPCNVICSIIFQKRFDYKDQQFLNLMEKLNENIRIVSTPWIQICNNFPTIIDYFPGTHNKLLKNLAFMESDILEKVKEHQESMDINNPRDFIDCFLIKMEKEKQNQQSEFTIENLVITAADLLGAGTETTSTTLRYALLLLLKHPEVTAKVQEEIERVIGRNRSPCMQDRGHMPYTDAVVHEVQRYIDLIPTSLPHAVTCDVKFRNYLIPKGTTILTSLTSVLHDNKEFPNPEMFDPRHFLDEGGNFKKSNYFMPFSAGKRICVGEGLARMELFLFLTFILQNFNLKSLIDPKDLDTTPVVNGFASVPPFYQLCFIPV

This assay concerns the target Cytochrome P450 2C19 (Homo sapiens) (UniProt P33261). The assay is described as follows: Cytochrome panel assay with activity outcomes. The settings on record: recombinant CYP, pro-luciferin dealkylation, luminescence, p450-cyp2c19; series mostly up to 57.1 µM; activity, negative = inhibition: at the top concentration.
For `O=C(NCCN1CCOCC1)c1nn2c(c1Cl)NC(c1ccccc1)CC2C(F)(F)F` (stereo not drawn), the “activity, negative = inhibition” value is -27.1% (inactive).
For `CC(C)(C)NS(=O)(=O)c1ccc(NS(=O)(=O)c2ccc(F)cc2)cc1`, the “activity, negative = inhibition” value is 4.37% (inactive).
`c1ccc(-c2nc3ccccc3o2)nc1`: the concentration at half-maximal activity (AC50) was 14.1 µM (active).
As for `CCOC(=O)N/N=C1/C[C@@H](O)[C@@H](O)[C@@H]2[C@@H]3C(=O)N([C@@H](C)c4ccccc4)C(=O)[C@H]3CC[C@@H]12`, the activity, negative = inhibition is -0.98% [at 11.4 µM] (inactive).
For `Cc1nn(Cc2ccccc2Cl)c(C)c1NC(=O)CCCn1nc(C)c([N+](=O)[O-])c1C`, the “activity, negative = inhibition” value was -20.6% (inactive).
For `CN(CC(=O)N1CCN(c2ccccc2)CC1)S(=O)(=O)c1cnc[nH]1`, the AC50 is 2.24 µM (active).
On the same count and under the same terms, the same measure for `CCOC(=O)c1sc(NC(=O)CSc2n[nH]c(-c3ccc(Cl)cc3Cl)n2)c(C#N)c1C`: 2.24 µM (active); for `Cc1ccc(CNC(=O)C2CCCN2C(=O)NCc2ccccc2)cc1` (stereo not drawn): 10 µM (active).
The same measure, in the same setting: the same measure for `Cc1ccc(S(=O)(=O)Nc2ccccc2C=O)cc1`: 5.01 µM (active); for `Cc1noc(C)c1CS(=O)(=O)c1ccc(Br)cc1`: 0.282 µM (active).
Consider `CC(=O)OC[C@@H]1O[C@H](CCO/N=C(\C)CCC(=O)OC[C@@H]2O[C@H](C#Cc3ccccc3)C=C[C@@H]2Oc2ccc(C)cc2)C=C[C@@H]1OC(C)=O`, for which the activity, negative = inhibition is -44.9% [at 11.4 µM] (inactive).
Still for that read-out and setting: the same measure for `CCSc1nc2c(c(=O)[nH]1)C(c1ccccn1)C1=C(CC(C)(C)CC1=O)N2` (stereo not drawn): -2.31% (inactive); for `CCCCNc1c(C(=O)OCC)c(C)nc2c1cnn2CC`: -9.56% [at 25.6 µM] (inactive).
`C#CCCCO/N=C1/C[C@@H](O)[C@@H](O)[C@@H]2[C@@H]3C(=O)N(C[C@@H]4CCCO4)C(=O)[C@H]3CC[C@H]12`: the activity, negative = inhibition was -15.3% [at 11.4 µM] (inactive).
In the case of `O=C(COc1ccc(Br)cc1)Nc1ccc([N+](=O)[O-])cn1`, the AC50 is 2.82 µM (active).
As for `CN(c1ccccc1)c1ccc(/C=c2\s/c(=C(/C#N)C(=O)C(C)(C)C)n(Cc3ccco3)c2=O)cc1`, the AC50 was 1.78 µM (active).
On to `CN(Cc1ccco1)c1cc(-c2ccc3c(c2)OCO3)ncn1`, for which the AC50 is 10 µM (active).
On the same count and under the same terms, the same measure for `COc1ccccc1/C=N/NC(=O)CC(=O)Nc1ccc(Cl)c(Cl)c1`: 11.2 µM (active).
Same read-out and setting: the same measure for `O=C(OCC(=O)c1ccc([N+](=O)[O-])cc1)/C(=C\c1ccc(Cl)cc1)NC(=O)c1ccccc1`: 3.98 µM (active).
Take `Cc1cc(C)c(C)c(S(=O)(=O)ON2C(=O)c3ccccc3C2=O)c1C`: the AC50 was 3.16 µM (active).
Still for that read-out and setting: the result for `CN(CCO)c1cc(Sc2nc3ccccc3s2)c2nonc2c1[N+](=O)[O-]` reads 11.2 µM (active).
As to `Cc1ccc(-n2nnnc2C(=Cc2ccc(N(C)C)cc2)c2nnnn2-c2ccc(C)cc2)cc1`, the AC50 was 1.26 µM (active).
Still for that read-out and setting: the result for `Cc1ccc(-n2c(C)nc3c(cnn3-c3ccc(F)cc3)c2=O)cc1C` reads 22.4 µM (active); that for `COc1cc(C(=O)NC(=S)Nc2ccc3oc(=O)ccc3c2)cc(OC)c1OC`, “inactive”.
Turning to `Cc1noc(C)c1-c1ccc2ncnc(NCCN3CCOCC3)c2c1`, the “activity, negative = inhibition” value was -20.8% (inactive).
As for `CS(=O)(=O)N(CC(=O)Nc1cccc(F)c1)c1cccc([N+](=O)[O-])c1`, the AC50 was 7.94 µM (active).
On the same count and under the same terms, the result for `COC(=O)[C@@]1(Cc2ccc(OC)cc2)[C@H]2c3cc(C(=O)N4CCCC4)n(CCc4c[nH]c5cc(F)ccc45)c3C[C@H]2CN1C(=O)c1ccccc1` reads 3.98 µM (active); that for `N#CC(=C1CCCC1)c1nc(-c2ccccc2)cs1`, 1.41 µM (active).
For `CCN1CCN(Cc2ccc(NC(=O)Nc3cccs3)cc2)CC1`, the “activity, negative = inhibition” value was -25% (inactive).
The same measure, in the same setting: the result for `COc1ccc(NC(=O)N2CC[C@@]3(CCCN(C(=O)c4ccc(OC)cc4)C3)C2)cc1` reads -13.8% (inactive); that for `C=CCNC(=O)C1CCN(S(=O)(=O)CC)CC1`, -20.8% (inactive).
On to `O=C(c1cccs1)n1nc(-c2ccc(Cl)cc2)nc1NCc1ccco1`, for which the AC50 is 14.1 µM (active).
As for `CC(C)CC(C(=O)NCC1CCCO1)N(C(=O)Cn1nnc(-c2ccc(F)cc2)n1)c1cccc(C(F)(F)F)c1` (stereo not drawn), the AC50 was 3.55 µM (active).
On to `COc1ccc(CNC(=O)c2cnc(C)cn2)cc1`, for which the AC50 is 14.1 µM (active).
Consider `O=c1/c(=C\c2ccc(O)cc2)sc2n1C(c1ccccc1)C(c1ccccc1)=NN=2` (stereo not drawn), for which the AC50 is 1.58 µM (active).
For the molecule `COc1ccccc1CNC(=O)c1cc2c(C)nn(Cc3ccc(F)cc3)c2s1`, the AC50 is 11.2 µM (active).
Same read-out and setting: the same measure for `CCCCCCc1nc2ccccc2c(=O)n1NC(=O)c1c(O)c2c(n(CC(C)C)c1=O)CCCC2`: 5.62 µM (active).
Same read-out and setting: the result for `C[C@@H](C(=O)Nc1ccc2ccccc2c1)[C@H]1C[C@]1(C)[C@H](NP(=O)(c1ccccc1)c1ccccc1)c1ccccc1` reads 10 µM (active); that for `CC1CCN(C(=O)CSc2nc3cccnc3n2C)CC1`, 8.91 µM (active).
For the molecule `Oc1ccc2ccccc2c1Cc1c(O)ccc2ccccc12`, the AC50 was 0.316 µM (active).
For `COCCn1c(=O)c(C)nc2cnc(N3CCNCC3)nc21`, the “activity, negative = inhibition” value was -13.7% (inactive).
Still for that read-out and setting: the same measure for `CO[C@H]1COC(=O)CCC[C@@H](C)[C@H](OC)COC(=O)[C@H]2CCCN2C(=O)C/C=C\[C@@H]1C`: -20.1% [at 11.4 µM] (inactive).
Consider `CC(C)Cn1c(SCc2nc3ccccc3c(=O)[nH]2)nc2ccccc2c1=O`, for which the concentration at half-maximal activity (AC50) was 2.51 µM (active).
Same read-out and setting: the same measure for `O=C(CCCNS(=O)(=O)c1cccc2nsnc12)NCCc1ccccc1`: 6.31 µM (active).
`CCN1CCCC1CNC(=O)CCNC(=O)c1cc(OC)c(OC)c(OC)c1` (stereo not drawn): the “activity, negative = inhibition” value was 1.37% (inactive).
The same measure, in the same setting: the same measure for `O=c1c(-c2ccc(F)cc2)nc2cnc(N3CCOCC3)nc2n1Cc1cccs1`: -4.15% (inactive); for `COc1ccc(CC(=O)NCCN2CCCC2)cc1`: -46.4% (inactive).
Still for that read-out and setting: the same measure for `N[C@@H](Cc1ccnnc1)C(=O)O`: 35.8% [at 11.4 µM] (inactive).
Same read-out and setting: the same measure for `CON1C(=O)C(=O)N(OC)C(C)(C)C1C` (stereo not drawn): -27% (inactive).
As to `Cc1cccc(NC(=O)Cn2c(=O)oc3ccccc32)c1`, the AC50 was 3.16 µM (active).
In the case of `O=C(CSc1ccccc1C(=O)O)NCc1ccco1`, the “activity, negative = inhibition” value was -3.72% (inactive).
Turning to `CCOc1ccc(OCCOCCN2CCc3ccccc3C2)cc1`, the AC50 is 14.1 µM (active).
The same measure, in the same setting: the result for `O=C1OC(OC2CCCCC2)(c2ccccc2)c2ccccc21` (stereo not drawn) reads 7.94 µM (active).
In the case of `O=C(CSc1nc2ccccc2c(=O)n1Cc1ccccc1)NCc1ccco1`, the AC50 was 0.708 µM (active).
Regarding `O=C(Oc1ccccc1)N1CCC2(CC1)CCN(c1cccc(-c3ccccc3)c1)CC2`, the “activity, negative = inhibition” value was 7.79% (inactive).
With `Cc1nc2cnc(N3CCOCC3)nc2n(CCC#N)c1=O`, the “activity, negative = inhibition” value was -4.01% (inactive).
`Cc1cnc(CNc2ncncc2-c2ccc3c(c2)OCO3)cn1`: the “activity, negative = inhibition” value is -31.6% (inactive).
In the case of `C[N+](C)(C)c1ccc([C@H](N)C(=O)O)cc1`, the activity, negative = inhibition is -19.4% [at 11.4 µM] (inactive).
Still for that read-out and setting: the same measure for `COc1ccc(-c2csc(N3C(=N)SCC3=O)n2)cc1`: -31.8% (inactive).
Regarding `COc1ccc(C(=O)N2CCC[C@@]3(CCN(C(=O)NC(C)C)C3)C2)cc1`, the “activity, negative = inhibition” value is 13.2% (inactive).
As for `COc1ccc(CNC(=O)C2CC(c3ccc(OC)cc3)=NO2)cc1` (stereo not drawn), the “activity, negative = inhibition” value was -2.25% (inactive).
In the case of `Cc1cc(C(=O)Nc2ccc(N3CCOCC3)cc2)c2ccccc2n1`, the “activity, negative = inhibition” value is -16.6% (inactive).
For the molecule `N[C@@](CCc1ccccc1)(C(=O)O)c1ccccc1`, the activity, negative = inhibition was -19.5% [at 11.4 µM] (inactive).

Broadly, the AC50 is the concentration giving half of the maximal activity seen.
